Our source for the growth values is PubChem BioAssay (NCI).

This is part of a sample that, as a whole, favours compounds with a hit. Of some 83,000 tested, about 20% had one in any assay.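 48-hour exposure, single concentration, 96-well plates; percent growth endpoint where 0 means no net growth. Active: below 10.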 Unmarked numbers belong to inactive results. Activity calls are given as the source filed them.

Some test systems named below: DU-145 prostate; K-562 leukemia; MALME-3M melanoma; MDA-MB-231 breast; RXF 393 renal; SF-268 CNS; SF-295 CNS; SF-539 CNS; UACC-257 melanoma; M14 melanoma; HCT-15 colon; HT29 colon; SNB-75 CNS; SNB-19 CNS; U251 CNS; PC-3 prostate; SK-MEL-5 melanoma; UACC-62 melanoma; LOX IMVI melanoma; SK-MEL-28 melanoma.
Assay in all cases: NCI-60 one-dose screen, 48 h (100 = growth as untreated, 0 = no growth, -100 = all killed)
What all share (details): 10 µM unless noted

Take `COc1ccc2c(c1)c(-c1nc(-c3c[nH]c4ccncc34)cs1)cn2C`: the growth in the test on DU-145 prostate is -68% (active); in the test with K-562 leukemia, -60.8% (active); in the test with MALME-3M melanoma, -92.9% (active); in the test with MDA-MB-231 breast, -81.8% (active); with RXF 393 renal, -83.8% (active); with SF-268 CNS, -78.7% (active). For the same compound, the growth in the test on SF-295 CNS is -76.1% (active); in the test with SF-539 CNS it was -96.9% (active); in the test on UACC-257 melanoma, -79% (active); in the test on M14 melanoma, -84% (active); with HCT-15 colon, -54.2% (active); with HT29 colon it was -72.1% (active). Also, the growth in the test on SNB-75 CNS is -97.5% (active); with SNB-19 CNS, -58.9% (active); in the test with U251 CNS, -91.9% (active); in the test on PC-3 prostate it was -81.1% (active); with SK-MEL-5 melanoma, -97.4% (active); with UACC-62 melanoma it was -75.8% (active). The growth with LOX IMVI melanoma is -93.3% (active); in the test on SK-MEL-28 melanoma it was -95.7% (active).

With `COc1ccc(C(=O)N2c3ccccc3Sc3ccccc32)c(OC)c1`, the growth with DU-145 prostate is 9.99% (active); in the test on K-562 leukemia, 10.5%; in the test with MALME-3M melanoma it was 66.9%; in the test with MDA-MB-231 breast it was 38.4%; in the test on RXF 393 renal it was -0.69% (active); with SF-268 CNS, 36.6%. Also, the growth with SF-295 CNS is 11.6%; in the test on SF-539 CNS it was -18.8% (active); in the test with UACC-257 melanoma, 77%; in the test on M14 melanoma, -9.55% (active); in the test on HCT-15 colon it was 19.2%; in the test with HT29 colon, -0.815% (active). The growth in the test with SNB-75 CNS is 18.5%; with SNB-19 CNS, 31.7%; with U251 CNS it was 24.5%; in the test on PC-3 prostate it was 10.5%; in the test with SK-MEL-5 melanoma, 19%; with UACC-62 melanoma it was 13.8%. Also, the growth in the test on LOX IMVI melanoma is 37.8%; in the test with SK-MEL-28 melanoma, 57.9%.

As for `Cc1ccccc1/C=C/C(=O)c1cccc(OCCCOc2cccc(C(=O)/C=C/c3ccccc3C)c2)c1`, the growth with DU-145 prostate was 102% [3 µM]; in the test on K-562 leukemia, 73.6% [3 µM]; in the test on MALME-3M melanoma, 108% [3 µM]; in the test with MDA-MB-231 breast, 94.8% [3 µM]; in the test on RXF 393 renal, 98.3% [3 µM]; in the test on SF-268 CNS, 99.4% [3 µM]. Further, the growth in the test on SF-295 CNS was 90.6% [3 µM]; with SF-539 CNS, 103% [3 µM]; in the test with UACC-257 melanoma it was 103% [3 µM]; in the test with M14 melanoma, 103% [3 µM]; in the test on HCT-15 colon, 87.2% [3 µM]; in the test with HT29 colon, 79.6% [3 µM]. For the same compound, the growth in the test on SNB-75 CNS was 86.1% [3 µM]; with SNB-19 CNS, 97.1% [3 µM]; in the test on U251 CNS it was 76.1% [3 µM]; with PC-3 prostate it was 88.8% [3 µM]; in the test on SK-MEL-5 melanoma it was 99.5% [3 µM]; with UACC-62 melanoma, 80.2% [3 µM]. Also, the growth was 67.5% [3 µM] in the test on LOX IMVI melanoma and 112% [3 µM] in the test with SK-MEL-28 melanoma.

For the compound `CC1(C)COB(OCC(C)(C)COB2OCC(C)(C)CO2)OC1`, the growth in the test with DU-145 prostate is 103%; in the test with K-562 leukemia, 106%; in the test with MALME-3M melanoma it was 93.8%; in the test on MDA-MB-231 breast, 112%; with RXF 393 renal it was 123%; in the test with SF-268 CNS, 100%. In addition, the growth with SF-295 CNS is 97.4%; with SF-539 CNS it was 98.3%; in the test with UACC-257 melanoma, 98.6%; with M14 melanoma it was 105%; in the test on HCT-15 colon, 108%; in the test on HT29 colon, 110%. For the same compound, the growth in the test with SNB-75 CNS was 107%; with SNB-19 CNS, 110%; in the test on U251 CNS, 98.2%; in the test with PC-3 prostate, 94.2%; in the test with SK-MEL-5 melanoma, 93.2%; with UACC-62 melanoma, 106%. Besides, the growth with LOX IMVI melanoma is 96%; with SK-MEL-28 melanoma, 113%.

For the compound `COc1ccc(/C=N/NC(=O)c2ccc(-n3cc(-c4ccccc4)nn3)cc2)cc1OC`, the growth in the test on DU-145 prostate was 103%; in the test with K-562 leukemia, 93.2%; in the test on MALME-3M melanoma, 77.8%; in the test with MDA-MB-231 breast, 103%; with RXF 393 renal it was 110%; with SF-268 CNS it was 93.8%. The growth was 97.7% with SF-295 CNS; 102% with SF-539 CNS; 103% in the test on UACC-257 melanoma; 82.5% with M14 melanoma; 97.6% with HCT-15 colon; 100% in the test on HT29 colon. Besides, the growth in the test on SNB-75 CNS was 94%; with SNB-19 CNS it was 107%; in the test with U251 CNS, 106%; in the test with PC-3 prostate it was 94%; with SK-MEL-5 melanoma, 89.2%; with UACC-62 melanoma, 76.7%. For the same compound, the growth is 94.5% in the test with LOX IMVI melanoma and 88.8% with SK-MEL-28 melanoma.

For `N=C(N)c1ccc(-c2ccc(-c3ccc(Cl)c(Cl)c3)s2)nc1`, the growth is -76.5% (active) in the test with DU-145 prostate; -23.4% (active) with K-562 leukemia; 60.5% in the test on MALME-3M melanoma; -27.1% (active) in the test with MDA-MB-231 breast; 79.5% in the test on RXF 393 renal; 46.8% with SF-268 CNS. For the same compound, the growth in the test on SF-295 CNS is 0.36% (active); with SF-539 CNS, 23.1%; with UACC-257 melanoma, 87.9%; in the test on M14 melanoma it was 36.1%; in the test on HCT-15 colon, -71.9% (active); in the test on HT29 colon, 5.19% (active). The growth was 84.8% in the test with SNB-75 CNS; 11.7% with SNB-19 CNS; -55.7% (active) in the test with U251 CNS; -16.9% (active) in the test with PC-3 prostate; 91.3% with SK-MEL-5 melanoma; 81% in the test on UACC-62 melanoma. Besides, the growth in the test with LOX IMVI melanoma is -88.6% (active); in the test on SK-MEL-28 melanoma it was 107%.

Regarding `CN1C(=O)/C(=C\c2c(Cl)cccc2Cl)c2ccccc21`, the growth with DU-145 prostate is 99.6%; with K-562 leukemia, 30.7%; in the test with MALME-3M melanoma, 79%; in the test with MDA-MB-231 breast it was 87.2%; in the test on RXF 393 renal, 85.1%; in the test with SF-268 CNS, 87.2%. Besides, the growth in the test with SF-295 CNS was 86.3%; in the test with SF-539 CNS it was 87.1%; in the test with UACC-257 melanoma it was 87.2%; with M14 melanoma, 75.5%; in the test on HCT-15 colon, 67%; in the test with HT29 colon, 84.5%. In addition, the growth was 61.3% in the test on SNB-75 CNS; 80% in the test with SNB-19 CNS; 88.4% with U251 CNS; 95% in the test on PC-3 prostate; 86.5% in the test with SK-MEL-5 melanoma; 71.2% in the test on UACC-62 melanoma. The growth in the test with LOX IMVI melanoma was 82.5%; in the test on SK-MEL-28 melanoma, 94.4%.
